# Test results: article PMC7862700, “An all-to-all approach to the identification of sequence-specific readers for epigenetic DNA modifications on cytosine”
# How the values were obtained:
# Experiment in all cases: DAPPL (digital affinity profiling via proximity ligation, sequencing); 10 mM Tris-HCl pH 7.5, 50 mM NaCl, 1 mM DTT, 4% glycerol, room temperature, 30 min; GST-TFs on glutathione beads, 16-mer random dsDNA library, 0.1% formaldehyde crosslink after washing; high values mean tight binding
# FLI1 = biological target: T1, FLI1 (Homo sapiens, UniProt Q01543 1-452); settings: protein: recombinant; tags: N-terminal GST; dsDNA, one strand shown
# T1 sequence: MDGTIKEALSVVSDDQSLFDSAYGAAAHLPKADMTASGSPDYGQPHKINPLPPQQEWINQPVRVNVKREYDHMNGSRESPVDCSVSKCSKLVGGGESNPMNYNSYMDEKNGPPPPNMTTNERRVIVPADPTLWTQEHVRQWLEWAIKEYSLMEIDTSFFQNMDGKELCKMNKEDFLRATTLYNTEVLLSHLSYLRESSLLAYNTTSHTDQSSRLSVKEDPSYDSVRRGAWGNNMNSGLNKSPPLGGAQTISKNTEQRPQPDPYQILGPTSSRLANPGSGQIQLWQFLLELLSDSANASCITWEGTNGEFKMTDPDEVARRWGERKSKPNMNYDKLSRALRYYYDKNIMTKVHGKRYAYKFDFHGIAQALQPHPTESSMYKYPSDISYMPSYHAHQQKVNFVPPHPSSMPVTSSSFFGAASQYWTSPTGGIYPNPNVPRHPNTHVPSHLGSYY
# In short: (§1)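 A tag-only sample was pooled with DNA-barcoded human transcription factors that had been expressed in yeast as GST fusions and captured on glutathione beads. The pools were incubated for 30 min at room temperature with 200 nmole of a random double-stranded 16-mer DNA library in Tris/NaCl/DTT/glycerol buffer, then washed, crosslinked with 0.1% formaldehyde, proximity-ligated (BsaI/T4 ligase, 1 h, 37 °C), PCR-amplified and sequenced on an Illumina NextSeq500. Binding signal is each hexamer's read frequency for a factor divided by its frequency for the tag-only sample.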
# ELK1 = biological target: T2, ELK1 (Homo sapiens, UniProt P19419 1-428); settings: protein: recombinant; tags: N-terminal GST; dsDNA, one strand shown
# T2 sequence: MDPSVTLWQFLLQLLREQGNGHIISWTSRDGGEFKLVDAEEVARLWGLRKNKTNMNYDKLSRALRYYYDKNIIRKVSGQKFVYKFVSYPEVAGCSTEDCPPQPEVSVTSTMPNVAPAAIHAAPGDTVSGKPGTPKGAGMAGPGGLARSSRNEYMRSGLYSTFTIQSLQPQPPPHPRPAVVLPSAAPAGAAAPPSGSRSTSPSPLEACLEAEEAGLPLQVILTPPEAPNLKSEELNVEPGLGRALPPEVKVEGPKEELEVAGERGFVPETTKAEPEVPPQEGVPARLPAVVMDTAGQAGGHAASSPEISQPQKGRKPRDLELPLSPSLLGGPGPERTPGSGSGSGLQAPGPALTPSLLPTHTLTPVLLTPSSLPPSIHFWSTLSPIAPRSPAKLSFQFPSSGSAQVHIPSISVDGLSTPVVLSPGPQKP
# In short: as §1
# GABPA = biological target: T3, GABPA (Homo sapiens, UniProt Q06546 1-454); settings: protein: recombinant; tags: N-terminal GST; dsDNA, one strand shown
# T3 sequence: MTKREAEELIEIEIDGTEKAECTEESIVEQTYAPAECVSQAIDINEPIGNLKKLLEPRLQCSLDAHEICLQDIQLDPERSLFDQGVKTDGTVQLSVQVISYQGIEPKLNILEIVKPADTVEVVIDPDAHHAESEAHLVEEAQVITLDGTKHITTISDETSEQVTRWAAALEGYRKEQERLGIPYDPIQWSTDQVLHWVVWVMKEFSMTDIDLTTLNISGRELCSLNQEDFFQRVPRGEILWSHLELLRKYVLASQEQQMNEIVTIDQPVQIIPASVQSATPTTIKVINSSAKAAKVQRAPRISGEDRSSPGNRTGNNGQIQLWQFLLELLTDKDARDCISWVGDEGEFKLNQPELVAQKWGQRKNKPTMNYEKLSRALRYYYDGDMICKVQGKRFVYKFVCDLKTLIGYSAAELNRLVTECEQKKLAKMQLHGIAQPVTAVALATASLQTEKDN
# In short: as §1
# ERG = biological target: T4, ERG (Homo sapiens, UniProt P11308 1-479); settings: protein: recombinant; tags: N-terminal GST; dsDNA, one strand shown
# T4 sequence: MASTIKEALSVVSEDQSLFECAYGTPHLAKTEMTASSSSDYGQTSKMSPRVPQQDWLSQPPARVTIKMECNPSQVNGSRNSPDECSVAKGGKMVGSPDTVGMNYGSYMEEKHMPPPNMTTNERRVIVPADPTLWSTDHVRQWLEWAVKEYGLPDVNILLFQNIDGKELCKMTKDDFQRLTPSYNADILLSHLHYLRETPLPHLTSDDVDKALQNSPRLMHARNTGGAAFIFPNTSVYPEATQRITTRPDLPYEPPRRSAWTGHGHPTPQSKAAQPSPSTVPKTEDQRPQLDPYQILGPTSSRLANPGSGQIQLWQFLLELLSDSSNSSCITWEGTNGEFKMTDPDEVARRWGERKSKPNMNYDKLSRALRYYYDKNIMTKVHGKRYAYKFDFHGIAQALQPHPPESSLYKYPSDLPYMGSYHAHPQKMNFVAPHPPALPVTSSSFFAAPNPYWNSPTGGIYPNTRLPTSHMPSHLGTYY
# In short: as §1
# ELF1 = ELF1 (Homo sapiens, UniProt P32519 1-619); settings: protein: recombinant; tags: N-terminal GST; dsDNA, one strand shown
# In short: as §1
# EHF = biological target: T5, EHF (Homo sapiens, UniProt Q9NZC4 1-300); settings: protein: recombinant; tags: N-terminal GST; dsDNA, one strand shown
# T5 sequence: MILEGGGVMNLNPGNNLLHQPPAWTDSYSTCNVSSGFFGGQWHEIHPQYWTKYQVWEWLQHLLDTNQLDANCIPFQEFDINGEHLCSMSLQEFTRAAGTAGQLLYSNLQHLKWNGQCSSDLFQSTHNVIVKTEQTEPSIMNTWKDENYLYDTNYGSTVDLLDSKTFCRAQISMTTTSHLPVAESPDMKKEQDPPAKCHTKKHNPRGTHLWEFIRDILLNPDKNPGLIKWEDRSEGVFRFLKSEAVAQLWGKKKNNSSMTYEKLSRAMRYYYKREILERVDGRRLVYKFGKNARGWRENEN
# In short: as §1
# SPIB = SPIB (Homo sapiens, UniProt Q01892 1-262); settings: protein: recombinant; tags: N-terminal GST; dsDNA, one strand shown
# In short: as §1
# ELK3 = biological target: T6, ELK3 (Homo sapiens, UniProt P41970 1-407); settings: protein: recombinant; tags: N-terminal GST; dsDNA, one strand shown
# T6 sequence: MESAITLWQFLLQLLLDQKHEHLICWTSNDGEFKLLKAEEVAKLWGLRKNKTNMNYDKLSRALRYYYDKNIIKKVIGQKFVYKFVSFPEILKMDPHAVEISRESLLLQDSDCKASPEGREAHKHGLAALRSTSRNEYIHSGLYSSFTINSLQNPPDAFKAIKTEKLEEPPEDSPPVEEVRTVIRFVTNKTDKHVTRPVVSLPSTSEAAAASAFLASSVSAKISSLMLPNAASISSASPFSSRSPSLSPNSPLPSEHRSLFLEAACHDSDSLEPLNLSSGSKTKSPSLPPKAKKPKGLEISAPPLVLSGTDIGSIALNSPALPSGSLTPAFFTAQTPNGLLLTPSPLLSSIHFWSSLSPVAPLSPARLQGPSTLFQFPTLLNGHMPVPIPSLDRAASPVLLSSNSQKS
# In short: as §1
# FEV = biological target: T7, FEV (Homo sapiens, UniProt Q99581 1-238); settings: protein: recombinant; tags: N-terminal GST; dsDNA, one strand shown
# T7 sequence: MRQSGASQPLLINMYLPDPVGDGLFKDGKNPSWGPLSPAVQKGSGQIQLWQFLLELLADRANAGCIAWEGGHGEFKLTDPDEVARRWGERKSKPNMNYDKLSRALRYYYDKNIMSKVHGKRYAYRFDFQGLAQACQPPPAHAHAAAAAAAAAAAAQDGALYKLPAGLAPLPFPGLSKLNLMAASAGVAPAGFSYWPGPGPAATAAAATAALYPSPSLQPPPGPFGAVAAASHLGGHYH
# In short: as §1
# ETV5 = ETV5 (Homo sapiens, UniProt P41161 1-510); settings: protein: recombinant; tags: N-terminal GST; dsDNA, one strand shown
# In short: as §1
# HSF1 = HSF1 (Homo sapiens, UniProt Q00613 1-529); settings: protein: recombinant; tags: N-terminal GST; chain copies: 3; dsDNA, one strand shown
# In short: as §1
# SPIC = biological target: T8, SPIC (Homo sapiens, UniProt Q8N5J4 1-248); settings: protein: recombinant; tags: N-terminal GST; dsDNA, one strand shown
# T8 sequence: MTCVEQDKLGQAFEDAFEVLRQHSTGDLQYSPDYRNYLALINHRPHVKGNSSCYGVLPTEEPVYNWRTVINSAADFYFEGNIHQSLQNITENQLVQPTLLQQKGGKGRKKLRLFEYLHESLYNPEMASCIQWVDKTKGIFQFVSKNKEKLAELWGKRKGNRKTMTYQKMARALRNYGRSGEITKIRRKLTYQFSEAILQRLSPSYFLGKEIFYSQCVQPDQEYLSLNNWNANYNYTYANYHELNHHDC
# In short: as §1
# ELF4 = ELF4 (Homo sapiens, UniProt Q99607 1-663); settings: protein: recombinant; tags: N-terminal GST; dsDNA, one strand shown
# In short: as §1
# ELK4 = biological target: T9, ELK4 (Homo sapiens, UniProt P28324-2 1-405); settings: protein: recombinant; tags: N-terminal GST; dsDNA, one strand shown
# T9 sequence: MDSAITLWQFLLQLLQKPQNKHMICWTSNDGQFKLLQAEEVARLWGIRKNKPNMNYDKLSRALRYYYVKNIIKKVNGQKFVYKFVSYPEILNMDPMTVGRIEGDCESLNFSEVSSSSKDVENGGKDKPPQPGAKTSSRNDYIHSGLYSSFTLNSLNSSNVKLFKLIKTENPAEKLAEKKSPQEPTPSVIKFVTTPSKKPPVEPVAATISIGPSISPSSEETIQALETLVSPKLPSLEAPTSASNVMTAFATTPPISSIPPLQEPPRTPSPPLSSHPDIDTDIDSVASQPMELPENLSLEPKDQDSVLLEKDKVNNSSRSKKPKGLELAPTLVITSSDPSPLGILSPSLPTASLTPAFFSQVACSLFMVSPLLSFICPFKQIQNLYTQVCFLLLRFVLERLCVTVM
# In short: as §1
# ETV2 = biological target: T10, ETV2 (Homo sapiens, UniProt O00321 1-342); settings: protein: recombinant; tags: N-terminal GST; dsDNA, one strand shown
# T10 sequence: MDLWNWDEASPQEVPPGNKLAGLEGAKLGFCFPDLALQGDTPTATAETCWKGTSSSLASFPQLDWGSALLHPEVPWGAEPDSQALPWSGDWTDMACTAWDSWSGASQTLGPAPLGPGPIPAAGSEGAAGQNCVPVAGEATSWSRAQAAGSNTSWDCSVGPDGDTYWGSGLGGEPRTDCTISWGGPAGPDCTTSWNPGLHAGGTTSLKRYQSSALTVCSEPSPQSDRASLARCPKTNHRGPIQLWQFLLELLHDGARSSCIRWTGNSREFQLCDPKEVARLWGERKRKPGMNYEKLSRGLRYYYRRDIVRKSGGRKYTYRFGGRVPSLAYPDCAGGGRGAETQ
# In short: as §1
# ELF3 = biological target: T11, ELF3 (Homo sapiens, UniProt P78545 1-371); settings: protein: recombinant; tags: N-terminal GST; dsDNA, one strand shown
# T11 sequence: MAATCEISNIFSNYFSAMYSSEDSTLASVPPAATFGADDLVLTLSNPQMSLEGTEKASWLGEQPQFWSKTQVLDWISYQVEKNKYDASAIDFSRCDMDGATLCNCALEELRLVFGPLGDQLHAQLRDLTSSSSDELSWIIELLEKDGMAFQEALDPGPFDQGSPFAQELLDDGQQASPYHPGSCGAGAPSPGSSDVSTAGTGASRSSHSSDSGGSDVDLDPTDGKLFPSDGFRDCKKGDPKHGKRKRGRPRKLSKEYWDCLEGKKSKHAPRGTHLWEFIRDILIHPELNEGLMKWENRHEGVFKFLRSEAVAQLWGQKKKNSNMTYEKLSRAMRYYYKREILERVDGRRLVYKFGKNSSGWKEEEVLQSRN
# In short: as §1
# CRX = CRX (Homo sapiens, UniProt O43186 1-299); settings: protein: recombinant; tags: N-terminal GST; dsDNA, one strand shown
# In short: as §1
# ETV1 = ETV1 (Homo sapiens, UniProt P50549 1-477); settings: protein: recombinant; tags: N-terminal GST; dsDNA, one strand shown
# In short: as §1
# Chain of HSF1 (Q00613 whole entry): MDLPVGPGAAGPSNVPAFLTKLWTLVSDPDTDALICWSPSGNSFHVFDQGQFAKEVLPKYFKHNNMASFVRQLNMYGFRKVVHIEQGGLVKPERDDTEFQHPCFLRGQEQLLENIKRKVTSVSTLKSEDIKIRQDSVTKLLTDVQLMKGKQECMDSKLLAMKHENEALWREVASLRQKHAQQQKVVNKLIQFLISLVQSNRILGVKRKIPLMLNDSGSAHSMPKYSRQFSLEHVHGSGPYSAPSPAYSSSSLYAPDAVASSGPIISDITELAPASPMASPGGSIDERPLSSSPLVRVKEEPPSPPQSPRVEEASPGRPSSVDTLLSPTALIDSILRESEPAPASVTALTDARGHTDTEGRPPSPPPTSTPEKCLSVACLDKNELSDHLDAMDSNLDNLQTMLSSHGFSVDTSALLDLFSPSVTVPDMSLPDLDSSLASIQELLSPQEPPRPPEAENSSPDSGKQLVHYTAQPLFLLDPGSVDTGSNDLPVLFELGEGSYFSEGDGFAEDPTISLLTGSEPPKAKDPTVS
# Chain of ELF4 (Q99607 whole entry): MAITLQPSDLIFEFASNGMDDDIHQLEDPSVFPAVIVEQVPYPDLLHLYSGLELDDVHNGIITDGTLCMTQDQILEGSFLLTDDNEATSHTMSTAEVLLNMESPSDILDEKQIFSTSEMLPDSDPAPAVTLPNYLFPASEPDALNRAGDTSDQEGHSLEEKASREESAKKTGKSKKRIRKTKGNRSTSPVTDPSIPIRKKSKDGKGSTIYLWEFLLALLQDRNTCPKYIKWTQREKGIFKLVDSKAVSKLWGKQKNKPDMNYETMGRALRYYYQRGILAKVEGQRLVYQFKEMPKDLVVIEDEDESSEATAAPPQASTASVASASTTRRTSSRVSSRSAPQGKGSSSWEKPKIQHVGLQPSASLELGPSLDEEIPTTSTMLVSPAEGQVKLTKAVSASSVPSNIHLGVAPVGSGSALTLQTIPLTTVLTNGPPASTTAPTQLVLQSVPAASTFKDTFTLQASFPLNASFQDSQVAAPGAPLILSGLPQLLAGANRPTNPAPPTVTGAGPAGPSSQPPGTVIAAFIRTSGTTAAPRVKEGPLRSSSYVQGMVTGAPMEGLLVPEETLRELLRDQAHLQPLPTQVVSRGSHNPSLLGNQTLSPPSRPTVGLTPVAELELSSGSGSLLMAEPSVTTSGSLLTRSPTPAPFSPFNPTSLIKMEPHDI
# Chain of ELF1 (P32519 whole entry): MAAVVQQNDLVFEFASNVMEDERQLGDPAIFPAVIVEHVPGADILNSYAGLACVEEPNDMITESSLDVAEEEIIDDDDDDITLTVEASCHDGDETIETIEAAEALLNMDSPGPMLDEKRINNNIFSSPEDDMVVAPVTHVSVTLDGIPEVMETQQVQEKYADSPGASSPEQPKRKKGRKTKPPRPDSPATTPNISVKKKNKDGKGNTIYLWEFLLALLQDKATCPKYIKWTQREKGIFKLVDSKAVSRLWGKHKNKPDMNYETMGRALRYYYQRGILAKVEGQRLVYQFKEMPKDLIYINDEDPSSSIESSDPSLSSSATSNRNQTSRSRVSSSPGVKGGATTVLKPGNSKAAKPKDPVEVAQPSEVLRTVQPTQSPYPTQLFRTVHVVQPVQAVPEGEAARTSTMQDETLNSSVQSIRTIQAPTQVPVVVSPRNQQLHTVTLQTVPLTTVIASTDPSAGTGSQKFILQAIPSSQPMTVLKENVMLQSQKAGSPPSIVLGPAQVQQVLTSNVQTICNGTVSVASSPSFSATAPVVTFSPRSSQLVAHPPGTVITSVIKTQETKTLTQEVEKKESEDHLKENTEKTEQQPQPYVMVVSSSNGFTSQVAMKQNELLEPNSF
# Chain of ETV1 (P50549 whole entry): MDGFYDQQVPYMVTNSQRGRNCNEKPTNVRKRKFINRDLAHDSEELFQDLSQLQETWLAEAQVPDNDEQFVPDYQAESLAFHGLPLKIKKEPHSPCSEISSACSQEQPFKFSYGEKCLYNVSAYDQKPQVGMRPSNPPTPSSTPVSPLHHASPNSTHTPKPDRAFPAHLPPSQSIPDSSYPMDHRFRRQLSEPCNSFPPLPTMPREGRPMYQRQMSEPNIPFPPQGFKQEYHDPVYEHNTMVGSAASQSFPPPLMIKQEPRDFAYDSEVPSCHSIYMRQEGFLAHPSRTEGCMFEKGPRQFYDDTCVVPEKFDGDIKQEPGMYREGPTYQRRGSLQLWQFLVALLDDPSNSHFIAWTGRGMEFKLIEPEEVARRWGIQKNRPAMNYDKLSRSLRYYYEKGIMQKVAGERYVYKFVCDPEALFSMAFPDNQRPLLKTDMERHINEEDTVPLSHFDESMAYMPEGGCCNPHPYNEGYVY
# Chain of CRX (O43186 whole entry): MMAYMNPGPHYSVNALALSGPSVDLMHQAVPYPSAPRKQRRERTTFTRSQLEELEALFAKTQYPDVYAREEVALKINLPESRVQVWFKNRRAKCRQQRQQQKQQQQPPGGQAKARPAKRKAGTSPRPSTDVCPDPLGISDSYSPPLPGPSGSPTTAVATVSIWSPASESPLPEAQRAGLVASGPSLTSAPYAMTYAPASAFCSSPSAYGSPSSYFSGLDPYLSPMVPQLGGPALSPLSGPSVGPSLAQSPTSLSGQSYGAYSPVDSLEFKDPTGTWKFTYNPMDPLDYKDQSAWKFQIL
# Chain of SPIB (Q01892 whole entry): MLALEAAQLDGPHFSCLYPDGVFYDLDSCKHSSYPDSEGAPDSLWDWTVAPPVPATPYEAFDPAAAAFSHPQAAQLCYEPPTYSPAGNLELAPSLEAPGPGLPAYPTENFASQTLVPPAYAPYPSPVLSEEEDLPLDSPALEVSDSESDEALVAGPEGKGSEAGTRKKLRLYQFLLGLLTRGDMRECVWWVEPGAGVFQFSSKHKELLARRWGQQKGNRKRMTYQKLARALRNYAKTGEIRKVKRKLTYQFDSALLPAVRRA
# Chain of ETV5 (P41161 whole entry): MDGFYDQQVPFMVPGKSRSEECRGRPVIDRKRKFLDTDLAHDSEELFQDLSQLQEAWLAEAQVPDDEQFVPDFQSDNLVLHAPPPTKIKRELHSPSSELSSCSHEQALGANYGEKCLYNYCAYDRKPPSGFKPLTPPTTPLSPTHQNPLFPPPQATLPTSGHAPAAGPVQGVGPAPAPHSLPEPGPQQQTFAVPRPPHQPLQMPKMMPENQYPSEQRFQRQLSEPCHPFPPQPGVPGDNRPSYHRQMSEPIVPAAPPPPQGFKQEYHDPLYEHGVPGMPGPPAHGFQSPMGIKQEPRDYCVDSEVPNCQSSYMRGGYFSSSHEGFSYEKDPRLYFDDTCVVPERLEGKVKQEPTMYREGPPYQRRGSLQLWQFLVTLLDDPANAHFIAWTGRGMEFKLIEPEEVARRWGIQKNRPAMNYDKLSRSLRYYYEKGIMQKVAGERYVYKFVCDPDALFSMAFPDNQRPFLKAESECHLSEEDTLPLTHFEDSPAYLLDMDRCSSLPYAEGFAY
sequence,measurement,setting,value
TTAGTA,binding signal,FLI1,"1.23 fold enrichment (6-mer frequency, TF over GST control)"
same,binding signal,ELK1,"1.13 fold enrichment (6-mer frequency, TF over GST control)"
same,binding signal,GABPA,"1.21 fold enrichment (6-mer frequency, TF over GST control)"
same,binding signal,ERG,"1.21 fold enrichment (6-mer frequency, TF over GST control)"
same,binding signal,ELF1,"1.12 fold enrichment (6-mer frequency, TF over GST control)"
same,binding signal,EHF,"1.08 fold enrichment (6-mer frequency, TF over GST control)"
same,binding signal,SPIB,"1.06 fold enrichment (6-mer frequency, TF over GST control)"
same,binding signal,ELK3,"1.08 fold enrichment (6-mer frequency, TF over GST control)"
same,binding signal,FEV,"1.05 fold enrichment (6-mer frequency, TF over GST control)"
same,binding signal,ETV5,"1.15 fold enrichment (6-mer frequency, TF over GST control)"
same,binding signal,HSF1,"1.68 fold enrichment (6-mer frequency, TF over GST control)"
same,binding signal,SPIC,"1.16 fold enrichment (6-mer frequency, TF over GST control)"
same,binding signal,ELF4,"1.1 fold enrichment (6-mer frequency, TF over GST control)"
same,binding signal,ELK4,"1.12 fold enrichment (6-mer frequency, TF over GST control)"
same,binding signal,ETV2,"1.22 fold enrichment (6-mer frequency, TF over GST control)"
same,binding signal,ELF3,"1.15 fold enrichment (6-mer frequency, TF over GST control)"
same,binding signal,CRX,"2.39 fold enrichment (6-mer frequency, TF over GST control)"
same,binding signal,ETV1,"1.11 fold enrichment (6-mer frequency, TF over GST control)"
